Laboratory results as given in PubChem BioAssay (EPA / NIEHS).
The source made the active and inactive calls. Rule for the calls: active = hit-call score of the fitted dose curve at least 0.9, where 1 is the maximum; inactive = score below 0.9.

Legend:
Details in all cases: mRNA level, 48 h; actives raise or lower the signal
[1] = read-out: Interleukin 6 (IL6), IL6 (gene 3569); assay: LTEA_HepaRG_IL6: Life Technologies and Expression Analysis (LTEA) Assay for Interleukin 6 (IL6) using HepaRG (AID 2283509)
Outline: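 Differentiated human HepaRG cells, plated 48 h then switched to serum-free induction medium, were exposed in duplicate for 48 h to eight half-log concentrations up to 100 uM in 0.5% DMSO. IL6 mRNA measured by qRT-PCR, normalized to ACTB/GAPDH/POLR2A.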

[2] = read-out: Interleukin 6 Receptor (IL6R), IL6R (gene 3570); assay: LTEA_HepaRG_IL6R: Life Technologies and Expression Analysis (LTEA) Assay for Interleukin 6 Receptor (IL6R) using HepaRG (AID 2283510)
Outline: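 Readout is IL6R transcript level by TaqMan qRT-PCR, normalized to three housekeeping genes and fitted bidirectionally against 0.5% DMSO controls. Human HepaRG cells received chemicals for 48 h in serum-free induction medium, highest concentration 100 uM.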

[3] = read-out: Potassium channel subfamily K member 1 (KCNK1), KCNK1 (gene 3775); assay: LTEA_HepaRG_KCNK1: Life Technologies and Expression Analysis (LTEA) Assay for Potassium channel subfamily K member 1 (KCNK1) using HepaRG (AID 2283511)
Outline: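 Differentiated human HepaRG cells in serum-free induction medium were exposed in duplicate for 48 h to 8 half-log concentrations up to 100 uM in 0.5% DMSO. KCNK1 mRNA was measured by TaqMan qRT-PCR, normalized to ACTB, GAPDH and POLR2A, and fitted bidirectionally versus DMSO.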

[4] = read-out: Keratin 19 (KRT19), KRT19 (gene 3880); assay: LTEA_HepaRG_KRT19: Life Technologies and Expression Analysis (LTEA) Assay for Keratin 19 (KRT19) using HepaRG (AID 2283512)
Outline: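 Gene-expression endpoint in the human liver line HepaRG after 48 h exposure to up to 100 uM test chemical with 0.5% DMSO vehicle; KRT19 mRNA by qRT-PCR, analyzed bidirectionally versus DMSO.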

[5] = read-out: JUN Transcription Factor, JUN (gene 3725); assay: LTEA_HepaRG_JUN: Life Technologies and Expression Analysis (LTEA) Assay for JUN Transcription Factor using HepaRG (AID 2283513)
Outline: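 Cells plated 48 h, medium switched to serum-free induction medium, then dosed 48 h (100 uM top, half-log dilutions, 0.5% DMSO). RNA isolated; JUN measured by qRT-PCR against three housekeeping genes; gain or loss fitted relative to DMSO.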

[6] = read-out: Lipase C (LIPC), LIPC (gene 3990); assay: LTEA_HepaRG_LIPC: Life Technologies and Expression Analysis (LTEA) Assay for Lipase C (LIPC) using HepaRG (AID 2283514)
Outline: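 Differentiated human HepaRG cells in serum-free induction medium were exposed in duplicate for 48 h to eight concentrations (top 100 uM, half-log steps, 0.5% DMSO). LIPC mRNA was quantified by TaqMan qRT-PCR, normalized to ACTB, GAPDH and POLR2A, with bidirectional fitting versus DMSO.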

[7] = read-out: Lipoprotein lipase (LPL), LPL (gene 4023); assay: LTEA_HepaRG_LPL: Life Technologies and Expression Analysis (LTEA) Assay for Lipoprotein lipase (LPL) using HepaRG (AID 2283515)
Outline: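 Differentiated human HepaRG cells in serum-free induction medium were exposed in duplicate for 48 h to eight half-log concentrations (top 100 uM) in 0.5% DMSO. LPL mRNA was quantified by TaqMan qRT-PCR, normalized to ACTB, GAPDH and POLR2A.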

[8] = read-out: MicroRNA 122 (MIR122), gene 406906; assay: LTEA_HepaRG_MIR122: Life Technologies and Expression Analysis (LTEA) Assay for MicroRNA 122 (MIR122) using HepaRG (AID 2283516); note: the transcript read is the microRNA miR-122
Outline: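 HepaRG plated 48 h, switched to serum-free induction medium, then treated in duplicate for 48 h (100 uM top, half-log steps, 0.5% DMSO vehicle). RNA isolated, qRT-PCR performed, concentration-response fitted both directions relative to DMSO.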

[9] = read-out: matrix metalloproteinase-10 (MMP10), MMP10 (gene 4319); assay: LTEA_HepaRG_MMP10: Life Technologies and Expression Analysis (LTEA) Assay for matrix metalloproteinase-10 (MMP10) using HepaRG (AID 2283517)
Outline: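 HepaRG, collagen I, ~100,000 cells/well; serum-free induction medium; 48 h exposure, duplicate, 8-pt half-log to 100 uM, 0.5% DMSO. Readout: TaqMan qRT-PCR, normalized to ACTB/GAPDH/POLR2A; bidirectional fit vs DMSO.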

MYC, MYC (gene 4609) = assay: LTEA_HepaRG_MYC: Life Technologies and Expression Analysis (LTEA) Assay for MYC using HepaRG (AID 2283518)
Outline: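 Cells are thawed, plated and cultured 48 h, then treated for 48 h with test chemicals (eight half-log concentrations from 100 uM, 0.5% DMSO vehicle). RNA is isolated and MYC expression quantified by qRT-PCR against three housekeeping genes.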

[10] = read-out: matrix metalloproteinase-3 (MMP3), MMP3 (gene 4314); assay: LTEA_HepaRG_MMP3: Life Technologies and Expression Analysis (LTEA) Assay for matrix metalloproteinase-3 (MMP3) using HepaRG (AID 2283519)
Outline: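 Differentiated human HepaRG cells, plated 48 h on collagen I, were exposed in duplicate for 48 h in serum-free induction medium to eight half-log concentrations up to 100 uM in 0.5% DMSO. MMP3 mRNA was quantified by TaqMan qRT-PCR, normalised to ACTB, GAPDH and POLR2A.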

[11] = read-out: Paternally Expressed 10 (PEG10), PEG10 (gene 23089); assay: LTEA_HepaRG_PEG10: Life Technologies and Expression Analysis (LTEA) Assay for Paternally Expressed 10 (PEG10) using HepaRG (AID 2283520)
Outline: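 HepaRG, 48 h post-plating → serum-free induction medium → 48 h chemical exposure (duplicate, 8-pt, max 100 uM, half-log, 0.5% DMSO) → lysis in RLT → TaqMan qRT-PCR for PEG10, ACTB/GAPDH/POLR2A normalisation.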

[12] = read-out: Nuclear factor NF-kappa-B p105 subunit (Homo sapiens) (UniProt P19838); assay: LTEA_HepaRG_NFKB1: Life Technologies and Expression Analysis (LTEA) Assay for Nuclear Factor Kappa B Subunit 1 (NFKB1) using HepaRG (AID 2283521);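 note: TaqMan qRT-PCR transcript normalised to ACTB GAPDH and POLR2A housekeeping genes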
Outline: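 Human HepaRG cells receive eight half-log concentrations, highest 100 uM, for 48 h. NFKB1 expression is then quantified by qRT-PCR and analysed for up- or down-regulation relative to 0.5% DMSO vehicle.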

[13] = read-out: Protein phosphatase 2A (PPP2R4), PTPA (gene 5524); assay: LTEA_HepaRG_PPP2R4: Life Technologies and Expression Analysis (LTEA) Assay for Protein phosphatase 2A (PPP2R4) using HepaRG (AID 2283522)
Outline: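 Readout is PPP2R4 transcript level by microfluidic qRT-PCR after 48 h chemical treatment of human HepaRG liver cells. Concentrations spanned 100 uM downward in half-log steps; gain or loss of signal was fitted relative to DMSO.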

[14] = read-out: Phosphatase and tensin (PTEN), PTEN (gene 5728); assay: LTEA_HepaRG_PTEN: Life Technologies and Expression Analysis (LTEA) Assay for Phosphatase and tensin (PTEN) using HepaRG (AID 2283523)
Outline: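 Differentiated human HepaRG cells, plated 48 h then switched to serum-free induction medium, were exposed in duplicate for 48 h to eight half-log concentrations up to 100 uM in 0.5% DMSO. PTEN mRNA measured by TaqMan qRT-PCR, normalized to ACTB/GAPDH/POLR2A, bidirectional fit versus DMSO.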

[15] = read-out: solute carrier (SLC22A1), SLC22A1 (gene 6580); assay: LTEA_HepaRG_SLC22A1: Life Technologies and Expression Analysis (LTEA) Assay for solute carrier (SLC22A1) using HepaRG (AID 2283524)
Outline: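 Human HepaRG cells were plated 48 h, switched to serum-free induction medium, then exposed in duplicate for 48 h to 8-point half-log series from 100 uM in 0.5% DMSO. SLC22A1 mRNA measured by qRT-PCR, normalized to ACTB/GAPDH/POLR2A, fitted bidirectionally versus DMSO.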

[16] = read-out: Pyruvate Dehydrogenase Kinase 4 (PDK4), PDK4 (gene 5166); assay: LTEA_HepaRG_PDK4: Life Technologies and Expression Analysis (LTEA) Assay for Pyruvate Dehydrogenase Kinase 4 (PDK4) using HepaRG (AID 2283525)
Outline: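 Differentiated human HepaRG cells, pre-cultured 48 h, were exposed in duplicate for 48 h in serum-free induction medium to eight half-log concentrations up to 100 uM in 0.5% DMSO. PDK4 mRNA was quantified by qRT-PCR, normalized to ACTB, GAPDH and POLR2A, bidirectional fitting versus DMSO.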

[17] = read-out: NAD(P)H dehydrogenase [quinone] 1 (NQO1), NQO1 (gene 1728); assay: LTEA_HepaRG_NQO1: Life Technologies and Expression Analysis (LTEA) Assay for NAD(P)H dehydrogenase [quinone] 1 (NQO1) using HepaRG (AID 2283526)
Outline: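 HepaRG, 48 h post-plating → serum-free induction medium → test chemical 48 h (duplicate, 100 uM top, half-log x8, 0.5% DMSO) → RNA isolation → qRT-PCR, ACTB/GAPDH/POLR2A normalization; bidirectional curve fit vs DMSO baseline.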

[18] = read-out: Nuclear factor erythroid 2-related factor 2 (Homo sapiens) (UniProt Q16236); assay: LTEA_HepaRG_NFE2L2: Life Technologies and Expression Analysis (LTEA) Assay for Nuclear factor erythroid 2-related factor 2 (NFE2L2) Transcription Factor using HepaRG (AID 2283527);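 note: TaqMan qRT-PCR transcript level normalised to ACTB GAPDH and POLR2A housekeeping genes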
Outline: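 Differentiated human HepaRG cells in serum-free induction medium were exposed for 48 h to eight concentrations (top 100 uM, half-log dilutions, 0.5% DMSO), in duplicate. NFE2L2 mRNA was quantified by TaqMan qRT-PCR, normalized to ACTB, GAPDH and POLR2A, with bidirectional fitting versus DMSO.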

[19] = read-out: succinate dehydrogenase complex iron sulfur subunit B (SDHB), SDHB (gene 6390); assay: LTEA_HepaRG_SDHB: Life Technologies and Expression Analysis (LTEA) Assay for succinate dehydrogenase complex iron sulfur subunit B (SDHB) using HepaRG (AID 2283528)
Outline: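 A human HepaRG culture in serum-free induction medium received test chemicals for 48 h over an eight-point range capped at 100 uM. SDHB expression change was quantified by qRT-PCR.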

Measured: outcome

Chain of Nuclear factor NF-kappa-B p105 subunit (Homo sapiens) (P19838 whole entry, looked up): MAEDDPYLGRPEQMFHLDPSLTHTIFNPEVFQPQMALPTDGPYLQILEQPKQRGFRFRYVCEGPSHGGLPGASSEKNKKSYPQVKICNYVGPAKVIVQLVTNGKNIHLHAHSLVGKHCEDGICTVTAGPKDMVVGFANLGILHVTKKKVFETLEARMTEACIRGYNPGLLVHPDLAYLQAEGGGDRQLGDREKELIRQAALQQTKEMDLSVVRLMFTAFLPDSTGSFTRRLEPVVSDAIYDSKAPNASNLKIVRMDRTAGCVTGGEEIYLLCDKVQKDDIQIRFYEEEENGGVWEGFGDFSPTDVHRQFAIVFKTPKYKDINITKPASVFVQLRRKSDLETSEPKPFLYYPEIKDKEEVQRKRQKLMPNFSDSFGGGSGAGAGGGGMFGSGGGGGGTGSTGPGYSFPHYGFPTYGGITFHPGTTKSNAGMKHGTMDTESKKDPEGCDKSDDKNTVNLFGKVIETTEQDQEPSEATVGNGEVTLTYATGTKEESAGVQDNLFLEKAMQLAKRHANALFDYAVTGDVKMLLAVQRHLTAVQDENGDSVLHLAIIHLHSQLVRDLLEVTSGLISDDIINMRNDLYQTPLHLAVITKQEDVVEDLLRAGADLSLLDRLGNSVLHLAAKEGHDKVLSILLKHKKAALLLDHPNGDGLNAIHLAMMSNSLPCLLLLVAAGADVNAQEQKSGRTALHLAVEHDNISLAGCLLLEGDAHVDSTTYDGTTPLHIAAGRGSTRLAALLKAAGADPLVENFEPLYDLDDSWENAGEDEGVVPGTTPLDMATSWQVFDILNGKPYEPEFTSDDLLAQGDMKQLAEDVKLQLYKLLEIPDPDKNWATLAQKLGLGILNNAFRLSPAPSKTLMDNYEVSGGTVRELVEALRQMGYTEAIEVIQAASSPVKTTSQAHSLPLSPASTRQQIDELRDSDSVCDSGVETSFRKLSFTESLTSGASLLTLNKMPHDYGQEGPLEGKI
Chain of Nuclear factor erythroid 2-related factor 2 (Homo sapiens) (Q16236 whole entry, looked up): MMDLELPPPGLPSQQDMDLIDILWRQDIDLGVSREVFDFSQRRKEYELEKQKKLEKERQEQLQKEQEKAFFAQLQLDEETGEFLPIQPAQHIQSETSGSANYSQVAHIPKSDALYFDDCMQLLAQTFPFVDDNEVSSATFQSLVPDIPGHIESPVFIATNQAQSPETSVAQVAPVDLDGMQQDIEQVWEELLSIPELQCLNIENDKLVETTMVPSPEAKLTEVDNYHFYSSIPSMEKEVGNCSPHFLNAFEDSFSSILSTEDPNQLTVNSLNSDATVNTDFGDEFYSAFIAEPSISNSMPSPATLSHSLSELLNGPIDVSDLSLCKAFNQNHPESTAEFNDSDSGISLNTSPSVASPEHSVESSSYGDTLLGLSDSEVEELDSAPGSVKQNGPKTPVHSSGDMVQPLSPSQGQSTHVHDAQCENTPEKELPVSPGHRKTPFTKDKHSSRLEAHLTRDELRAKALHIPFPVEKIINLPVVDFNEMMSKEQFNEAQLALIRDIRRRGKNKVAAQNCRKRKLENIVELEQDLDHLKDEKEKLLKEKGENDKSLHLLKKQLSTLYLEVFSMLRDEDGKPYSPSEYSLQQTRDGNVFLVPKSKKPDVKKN

CCC(C)(C)C1CCC(O)CC1 (stereo not drawn)
inactive: all assays above

c1ccc2c(c1)ccc1ccccc12
not listed: [15]
inactive: all other assays above

CCOC(=O)CC(O)(CC(=O)OCC)C(=O)OCC
not listed: [15]
inactive: all other assays above
